Laboratory results: PubChem BioAssay (NCATS)
Records with an inconclusive call do not appear. Activity calls are given as the source filed them. Calls follow the shape of the dose curve; as a rule, active = well fitted cell-killing curve with a large enough effect; inconclusive = small, poorly fitted or top-dose-only effect, or effect the other way; inactive = flat fitted curve, though single readings scatter.

Legend:
Assay in all cases: Primary qHTS to identify gynecologic anti-cancer compounds using libraries of approved drugs and bioactive compounds (AID 1345084); also: nearly all actives have a fitted effect of over 55% in size
C33A = details: Gynecologic cancer cell panel viability, ATPlite luminescence, 48 h; series mostly up to 57.5 µM
Outline: (§1)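 Measured: luminescence after ATPlite addition (15 min, RT). Exposure: 48 h, 37 C, 5% CO2.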

CAOV3 = details: Gynecologic cancer cell panel viability, ATPlite luminescence, 48 h; series mostly up to 57.5 µM
Outline: as §1

CASKI = details: Gynecologic cancer cell panel viability, ATPlite luminescence, 48 h; series mostly up to 57.5 µM
Outline: as §1

Es-2 = details: Gynecologic cancer cell panel viability, ATPlite luminescence, 48 h; series mostly up to 57.5 µM
Outline: as §1

HeLa = details: Gynecologic cancer cell panel viability, ATPlite luminescence, 48 h; series mostly up to 57.5 µM
Outline: as §1

Hek293T = details: Gynecologic cancer cell panel viability, ATPlite luminescence, 48 h, control line for the selectivity index; series mostly up to 57.5 µM
Outline: as §1

JEG-3 = details: Gynecologic cancer cell panel viability, ATPlite luminescence, 48 h; series mostly up to 57.5 µM
Outline: as §1

OV90 = details: Gynecologic cancer cell panel viability, ATPlite luminescence, 48 h; series mostly up to 57.5 µM
Outline: as §1

PA-1 = details: Gynecologic cancer cell panel viability, ATPlite luminescence, 48 h; series mostly up to 57.5 µM
Outline: as §1

SKOV3 = details: Gynecologic cancer cell panel viability, ATPlite luminescence, 48 h; series mostly up to 57.5 µM
Outline: as §1

Tov-21-G = details: Gynecologic cancer cell panel viability, ATPlite luminescence, 48 h; series mostly up to 57.5 µM
Outline: as §1

Tov112D = details: Gynecologic cancer cell panel viability, ATPlite luminescence, 48 h; series mostly up to 57.5 µM
Outline: as §1
% is scaled to controls: 0 for no effect and ±100 for the full control effect.

COc1c(C)c(OCC(O)C(C)(C)O)cc2c1CNC2=O (stereo not drawn)
inactive: Potency (C33A) | Potency (CAOV3) | outcome (CASKI) | Potency (Es-2) | Potency (HeLa) | Potency (Hek293T) | Potency (JEG-3) | Potency (OV90) | Potency (PA-1) | Potency (SKOV3) | Potency (Tov-21-G) | Potency (Tov112D)

C[C@H]1CC[C@@]2(OC1)O[C@H]1CC3C4CC[C@H]5C[C@@H](O)CC[C@]5(C)C4CC(=O)[C@]3(C)[C@H]1[C@@H]2C (stereo partly drawn)
inactive: Potency (C33A) | Potency (CAOV3) | outcome (CASKI) | Potency (Es-2) | Potency (HeLa) | Potency (Hek293T) | Potency (JEG-3) | Potency (OV90) | Potency (PA-1) | Potency (SKOV3) | Potency (Tov-21-G) | Potency (Tov112D)

O=C(O[C@H]1[C@H](Oc2ccc(O)cc2CO)O[C@H](CO)[C@@H](O)[C@@H]1O)c1ccccc1
inactive: Potency (C33A) | Potency (CAOV3) | outcome (CASKI) | Potency (Es-2) | Potency (HeLa) | Potency (Hek293T) | Potency (JEG-3) | Potency (OV90) | Potency (PA-1) | Potency (SKOV3) | Potency (Tov-21-G) | Potency (Tov112D)

COc1cc(CCCO)ccc1O[C@@H]1O[C@H](CO)[C@@H](O)[C@H](O)[C@H]1O
inactive: Potency (C33A) | Potency (CAOV3) | outcome (CASKI) | Potency (Es-2) | Potency (HeLa) | Potency (Hek293T) | Potency (JEG-3) | Potency (OV90) | Potency (PA-1) | Potency (SKOV3) | Potency (Tov-21-G) | Potency (Tov112D)

CC1(C)Oc2ncnc(N)c2N=C1c1ccc(C2CCC(CC(=O)O)CC2)cc1 (stereo not drawn)
inactive: Potency (C33A) | Potency (CAOV3) | outcome (CASKI) | Potency (Es-2) | Potency (HeLa) | Potency (Hek293T) | Potency (JEG-3) | Potency (OV90) | Potency (PA-1) | Potency (SKOV3) | Potency (Tov-21-G) | Potency (Tov112D)

C/C=C/C=C/C=C/C(=O)N(C)C(C(=O)NC(C)C(=O)N1CCCC1C(N)=O)C(C)C (stereo not drawn)
inactive: Potency (C33A) | Potency (CAOV3) | outcome (CASKI) | Potency (Es-2) | Potency (HeLa) | Potency (Hek293T) | Potency (JEG-3) | Potency (OV90) | Potency (PA-1) | Potency (SKOV3) | Potency (Tov-21-G) | Potency (Tov112D)

COc1c2cc(c(O)c1OC)CCCCC(O)CCc1ccc(O)c-2c1 (stereo not drawn)
inactive: Potency (C33A) | Potency (CAOV3) | outcome (CASKI) | Potency (Es-2) | Potency (HeLa) | Potency (Hek293T) | Potency (JEG-3) | Potency (OV90) | Potency (PA-1) | Potency (SKOV3) | Potency (Tov-21-G) | Potency (Tov112D)

CC1(C)CC[C@]2(C(=O)O[C@@H]3O[C@H](CO)[C@@H](O)[C@H](O)[C@H]3O)CC[C@]3(C)C(=CCC4[C@@]5(C)CC[C@H](O[C@@H]6O[C@H](C(=O)O)[C@@H](O[C@@H]7O[C@H](CO)[C@@H](O)[C@H](O)[C@H]7O)[C@H](O)[C@H]6O)C(C)(C)C5CC[C@]43C)C2C1 (stereo partly drawn)
inactive: activity change, negative = cytotoxicity (C33A) -1.25% [at 11.6 µM] | activity change, negative = cytotoxicity (CAOV3) 6.34% [at 11.6 µM] | activity change, negative = cytotoxicity (CASKI) 0.127% [at 11.6 µM] | activity change, negative = cytotoxicity (Es-2) -4.47% [at 11.6 µM] | activity change, negative = cytotoxicity (HeLa) 6.83% [at 11.6 µM] | activity change, negative = cytotoxicity (Hek293T) 3.96% [at 11.6 µM] | activity change, negative = cytotoxicity (JEG-3) -0.8% [at 11.6 µM] | activity change, negative = cytotoxicity (OV90) 3.65% [at 11.6 µM] | activity change, negative = cytotoxicity (PA-1) 12% [at 11.6 µM] | activity change, negative = cytotoxicity (SKOV3) 7.57% [at 11.6 µM] | activity change, negative = cytotoxicity (Tov-21-G) 4.63% [at 11.6 µM] | activity change, negative = cytotoxicity (Tov112D) 2.05% [at 11.6 µM]

COC(=O)C(CC1CCCC1)c1ccc(S(C)(=O)=O)cc1 (stereo not drawn)
inactive: Potency (C33A) | Potency (CAOV3) | outcome (CASKI) | Potency (Es-2) | Potency (HeLa) | Potency (Hek293T) | Potency (JEG-3) | Potency (OV90) | Potency (PA-1) | Potency (SKOV3) | Potency (Tov-21-G) | Potency (Tov112D)

C=C(CCO)C(=O)OCC1OCC(OC(=O)C(=C)CCO[C@@H]2O[C@H](CO)[C@@H](O)[C@H](O)[C@H]2O)C(O)C1O (stereo partly drawn)
inactive: Potency (C33A) | Potency (CAOV3) | outcome (CASKI) | Potency (Es-2) | Potency (HeLa) | Potency (Hek293T) | Potency (JEG-3) | Potency (OV90) | Potency (PA-1) | Potency (SKOV3) | Potency (Tov-21-G) | Potency (Tov112D)

COc1ccnc(CCc2nc3ncccc3[nH]2)c1
inactive: Potency (C33A) | Potency (CAOV3) | outcome (CASKI) | Potency (Es-2) | Potency (HeLa) | Potency (Hek293T) | Potency (JEG-3) | Potency (OV90) | Potency (PA-1) | Potency (SKOV3) | Potency (Tov-21-G) | Potency (Tov112D)

O=C(NCC(=O)N1CCCC1)Nc1ccc2ccccc2c1
inactive: Potency (C33A) | Potency (CAOV3) | outcome (CASKI) | Potency (Es-2) | Potency (HeLa) | Potency (Hek293T) | Potency (JEG-3) | Potency (OV90) | Potency (PA-1) | Potency (SKOV3) | Potency (Tov-21-G) | Potency (Tov112D)

COc1c(C)c(OCC=C(C)C)cc2c1COC2=O
inactive: Potency (C33A) | Potency (CAOV3) | outcome (CASKI) | Potency (Es-2) | Potency (HeLa) | Potency (Hek293T) | Potency (JEG-3) | Potency (OV90) | Potency (PA-1) | Potency (SKOV3) | Potency (Tov-21-G) | Potency (Tov112D)

Cc1c(NC(=O)N2CCOCC2)ccc2c1c1ccccc1n2C(C)C
inactive: Potency (C33A) | Potency (CAOV3) | outcome (CASKI) | Potency (Es-2) | Potency (HeLa) | Potency (Hek293T) | Potency (JEG-3) | Potency (OV90) | Potency (PA-1) | Potency (SKOV3) | Potency (Tov-21-G) | Potency (Tov112D)
